# Measurements: PubChem BioAssay (EPA / NIEHS)
# The source made the active and inactive calls. Rule for the calls: active = hit-call score of the fitted dose curve at least 0.9, where 1 is the maximum; inactive = score below 0.9.
# How the values were obtained:
# [1] = target: Paired box protein Pax-6 (Homo sapiens) (UniProt P26367); assay: ATG_Pax6_CIS: Attagene CIS-FACTORIAL HepG2 Assay for human Paired Box 6 (PAX6) (AID 2282956); conditions: HepG2 CIS-FACTORIAL PAX6 reporter transcription, RNA readout; actives raise or lower the signal
# Chain of Paired box protein Pax-6 (Homo sapiens) (P26367 whole entry, looked up): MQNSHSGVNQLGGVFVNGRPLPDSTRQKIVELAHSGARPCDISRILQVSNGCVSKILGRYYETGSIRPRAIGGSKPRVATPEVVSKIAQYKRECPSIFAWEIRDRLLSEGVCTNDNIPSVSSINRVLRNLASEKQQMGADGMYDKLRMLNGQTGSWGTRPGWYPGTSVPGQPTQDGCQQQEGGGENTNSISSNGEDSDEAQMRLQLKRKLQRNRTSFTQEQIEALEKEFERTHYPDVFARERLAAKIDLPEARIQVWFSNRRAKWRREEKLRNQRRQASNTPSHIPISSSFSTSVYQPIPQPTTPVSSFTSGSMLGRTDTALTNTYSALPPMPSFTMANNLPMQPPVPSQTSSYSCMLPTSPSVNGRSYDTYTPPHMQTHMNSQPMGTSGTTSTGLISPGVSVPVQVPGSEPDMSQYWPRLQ
# How it was run: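 DMSO-referenced bidirectional fits of reporter mRNA fluorescence; HepG2 with transient cis-promoter MRTUs, 24 h post-dose, RT-PCR plus capillary electrophoresis detection.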
# [2] = ATG_PPRE_CIS: Attagene CIS-FACTORIAL HepG2 Assay for human Peroxisome Proliferator-activated Response Element (PPRE) (AID 2282958); conditions: HepG2 PPRE cis-element reporter, Attagene transcription factor profiling; actives raise or lower the signal
# How it was run: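 Endogenous PPRE-driven transcription is measured in HepG2 cells carrying transfected multi-reporter constructs. Reporter transcripts are quantified by RT-PCR, HpaI digestion and capillary electrophoresis 24 h after dosing. DMSO baseline, bidirectional fit.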
# [3] = ATG_RORE_CIS: Attagene CIS-FACTORIAL HepG2 Assay for human RAR-related Orphan Receptor Element (RORE) (AID 2282959); conditions: HepG2 Attagene cis-factorial RORE reporter, mRNA; actives raise or lower the signal
# How it was run: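 RORE reporter transcripts reflecting endogenous factor activity were read after 24 h compound exposure of transfected HepG2 cells, using reverse transcription, PCR, fluorescent labelling and capillary electrophoresis sizing. Gain or loss fitted against DMSO.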
# [4] = ATG_Sox_CIS: Attagene CIS-FACTORIAL HepG2 Assay for human SRY-box transcription factor (SOX) (AID 2282960); conditions: HepG2 Attagene cis-factorial SOX reporter, mRNA; actives raise or lower the signal
# How it was run: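 Reporter transcripts, measured by RT-PCR and capillary electrophoresis of labelled fragments, report endogenous SOX transcription factor activity. Transiently transfected human HepG2 cells receive chemical for 24 h; changes in either direction are fitted relative to DMSO.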
# [5] = target: Transcription factor Sp1 (Homo sapiens) (UniProt P08047); assay: ATG_Sp1_CIS: Attagene CIS-FACTORIAL HepG2 Assay for human Specificity Protein 1 (Sp1) (AID 2282961); conditions: HepG2 Sp1 cis-reporter transcription, actives raise or lower the signal
# Chain of Transcription factor Sp1 (Homo sapiens) (P08047 whole entry, looked up): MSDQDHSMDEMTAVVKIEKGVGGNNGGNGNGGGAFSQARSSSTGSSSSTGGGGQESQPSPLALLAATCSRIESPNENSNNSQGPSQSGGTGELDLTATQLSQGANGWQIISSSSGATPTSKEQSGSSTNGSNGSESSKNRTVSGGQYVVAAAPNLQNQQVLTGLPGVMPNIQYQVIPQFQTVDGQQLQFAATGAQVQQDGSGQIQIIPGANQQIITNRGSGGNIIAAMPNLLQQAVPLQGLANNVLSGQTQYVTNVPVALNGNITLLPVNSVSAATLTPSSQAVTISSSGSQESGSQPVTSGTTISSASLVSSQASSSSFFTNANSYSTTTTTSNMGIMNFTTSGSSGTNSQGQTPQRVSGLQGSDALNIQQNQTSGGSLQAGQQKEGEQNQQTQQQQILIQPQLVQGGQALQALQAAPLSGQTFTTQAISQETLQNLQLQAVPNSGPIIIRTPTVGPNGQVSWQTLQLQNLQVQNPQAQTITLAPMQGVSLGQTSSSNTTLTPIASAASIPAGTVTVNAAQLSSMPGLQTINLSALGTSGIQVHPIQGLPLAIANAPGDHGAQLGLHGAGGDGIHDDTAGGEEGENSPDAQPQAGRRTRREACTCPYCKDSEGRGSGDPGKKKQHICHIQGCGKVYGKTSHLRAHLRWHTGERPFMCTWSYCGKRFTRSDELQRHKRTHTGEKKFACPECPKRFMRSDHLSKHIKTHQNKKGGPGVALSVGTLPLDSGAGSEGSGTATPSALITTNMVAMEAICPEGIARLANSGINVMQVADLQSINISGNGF
# How it was run: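 Read-out is reporter transcript level, measured by RT-PCR and fluorescent capillary electrophoresis after 24 h chemical treatment. System: transiently transfected HepG2 cells reporting endogenous transcription factor activity; gain or loss fitted against DMSO baseline.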
# [6] = ATG_SREBP_CIS: Attagene CIS-FACTORIAL HepG2 Assay for human Sterol Regulatory Element Binding (SREBP) (AID 2282962); conditions: HepG2 Attagene cis-factorial SREBP reporter, mRNA; actives raise or lower the signal
# How it was run: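 In this cis-format assay, HepG2 liver cells express reporters controlled by promoter elements responsive to native transcription factors. Exposure lasts 24 h; reporter mRNA fluorescence from capillary electrophoresis gives the signal, fitted bidirectionally against DMSO.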
# [7] = target: Signal transducer and activator of transcription 3 (Homo sapiens) (UniProt P40763); assay: ATG_STAT3_CIS: Attagene CIS-FACTORIAL HepG2 Assay for human Signal Transducer and Activator of Transcription 3 (STAT3) (AID 2282963); conditions: HepG2, Attagene cis-factorial STAT3 reporter transcription; actives raise or lower the signal
# Chain of Signal transducer and activator of transcription 3 (Homo sapiens) (P40763 whole entry, looked up): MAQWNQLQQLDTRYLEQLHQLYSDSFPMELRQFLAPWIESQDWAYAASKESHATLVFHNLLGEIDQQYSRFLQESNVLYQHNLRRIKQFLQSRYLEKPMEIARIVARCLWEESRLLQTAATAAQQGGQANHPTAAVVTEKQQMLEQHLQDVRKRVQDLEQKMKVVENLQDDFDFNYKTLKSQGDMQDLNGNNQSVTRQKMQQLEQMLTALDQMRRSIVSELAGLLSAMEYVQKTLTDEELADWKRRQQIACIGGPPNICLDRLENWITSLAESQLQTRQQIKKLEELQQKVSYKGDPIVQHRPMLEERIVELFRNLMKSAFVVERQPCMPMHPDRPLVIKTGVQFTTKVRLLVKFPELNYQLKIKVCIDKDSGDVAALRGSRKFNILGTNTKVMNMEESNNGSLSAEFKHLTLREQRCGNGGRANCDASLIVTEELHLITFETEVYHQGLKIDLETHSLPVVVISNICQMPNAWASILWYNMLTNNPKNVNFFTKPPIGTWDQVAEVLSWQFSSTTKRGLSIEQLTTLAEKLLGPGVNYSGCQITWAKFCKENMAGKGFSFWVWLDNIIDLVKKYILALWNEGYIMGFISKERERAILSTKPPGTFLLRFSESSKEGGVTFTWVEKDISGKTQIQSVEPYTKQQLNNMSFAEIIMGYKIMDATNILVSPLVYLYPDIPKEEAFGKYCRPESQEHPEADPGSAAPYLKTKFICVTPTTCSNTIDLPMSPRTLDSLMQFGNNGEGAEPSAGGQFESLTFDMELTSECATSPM
# How it was run: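 Cis-factorial format: endogenous transcription factors in HepG2 drive transfected reporter units. After 24 h treatment, reporter RNA was reverse-transcribed, amplified, FAM-labelled and HpaI-digested before CE analysis; activity scored in both directions against DMSO.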
# [8] = ATG_TA_CIS: Attagene CIS-FACTORIAL HepG2 Assay for human TA Basal Promoter (AID 2282964); conditions: HepG2 Attagene CIS-factorial TA basal promoter reporter; actives raise or lower the signal
# How it was run: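 Background internal-marker endpoint from a 52-component HepG2 cis-reporter panel. Cells treated 24 h; reporter transcripts quantified via RT-PCR and CE fluorescence against DMSO baseline.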
# [9] = ATG_TCF_b_cat_CIS: Attagene CIS-FACTORIAL HepG2 Assay for human T-Cell-Factor with beta-catenin (TCF/b-cat) (AID 2282965); conditions: HepG2 TCF/beta-catenin cis-reporter transcription, actives raise or lower the signal
# How it was run: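 Endogenous TCF/LEF activity read as reporter transcript level via RT-PCR and capillary electrophoresis fluorescence in transfected HepG2, 24 h exposure; gain or loss of signal fitted against DMSO controls.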
# [10] = ATG_PXRE_CIS: Attagene CIS-FACTORIAL HepG2 Assay for human Pregnane X Receptor Element (PXRE) (AID 2282957); conditions: HepG2 Attagene CIS-FACTORIAL PXRE reporter, mRNA; actives raise or lower the signal
# How it was run: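 Fluorescent capillary electrophoresis of amplified reporter cDNA gave the signal, collected 24 h after dosing HepG2 cells that held transfected cis-element reporter constructs.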
structure (smiles),measurement,setting,value
CCCCCCC(C)Nc1ccc(Nc2ccccc2)cc1 (stereo not drawn),outcome,[1],inactive
same,outcome,[2],inactive
same,outcome,[3],inactive
same,outcome,[4],inactive
same,outcome,[5],inactive
same,outcome,[6],inactive
same,outcome,[7],inactive
same,outcome,[8],inactive
same,outcome,[9],inactive
Cc1ncc([N+](=O)[O-])n1CCO,outcome,[1],inactive
same,outcome,[3],inactive
same,outcome,[4],inactive
same,outcome,[5],inactive
same,outcome,[6],inactive
same,outcome,[7],inactive
same,outcome,[8],inactive
same,outcome,[9],inactive
CCCCCCCCCCCCS(=O)(=O)Cl,outcome,[1],inactive
same,outcome,[2],inactive
same,outcome,[3],inactive
same,outcome,[4],inactive
same,outcome,[5],inactive
same,outcome,[6],inactive
same,outcome,[7],inactive
same,outcome,[8],inactive
same,outcome,[9],inactive
CC1(C)O[C@@H]2[C@@H](CO[C@@]3(COS(N)(=O)=O)OC(C)(C)O[C@@H]23)O1,outcome,[1],inactive
same,outcome,[3],inactive
same,outcome,[4],inactive
same,outcome,[5],inactive
same,outcome,[6],inactive
same,outcome,[7],inactive
same,outcome,[9],inactive
CN(C)c1cccc(O)c1,outcome,[1],inactive
same,outcome,[2],inactive
same,outcome,[4],inactive
same,outcome,[5],inactive
same,outcome,[6],inactive
same,outcome,[8],inactive
same,outcome,[9],inactive
CC1(C)O[C@@H]2C[C@H]3[C@@H]4CCC5=CC(=O)C=C[C@]5(C)[C@@]4(F)[C@@H](O)C[C@]3(C)[C@]2(C(=O)CO)O1,outcome,[1],inactive
same,outcome,[2],inactive
same,outcome,[3],inactive
same,outcome,[4],inactive
same,outcome,[5],inactive
same,outcome,[6],inactive
same,outcome,[7],inactive
same,outcome,[8],inactive
same,outcome,[9],inactive
NC1CCCCC1N (stereo not drawn),outcome,[1],inactive
same,outcome,[2],inactive
same,outcome,[3],inactive
same,outcome,[4],inactive
same,outcome,[5],inactive
same,outcome,[6],inactive
same,outcome,[7],inactive
same,outcome,[8],inactive
same,outcome,[9],inactive
CC(C)(C)CC(C)(C)c1ccc(OCCOCC[N+](C)(C)Cc2ccccc2)cc1,outcome,[1],inactive
same,outcome,[2],inactive
same,outcome,[4],inactive
same,outcome,[5],inactive
same,AC50,[6],8.35 µM (active)
same,outcome,[7],inactive
same,outcome,[8],inactive
same,AC50,[9],12 µM (active)
C[N+](C)(C)CCCCCC[N+](C)(C)C,outcome,[1],inactive
same,outcome,[2],inactive
same,outcome,[3],inactive
same,outcome,[4],inactive
same,outcome,[5],inactive
same,outcome,[6],inactive
same,outcome,[8],inactive
same,outcome,[9],inactive
CCC1(c2ccccc2)C(=O)NCNC1=O,outcome,[1],inactive
same,outcome,[3],inactive
same,outcome,[4],inactive
same,outcome,[5],inactive
same,outcome,[6],inactive
same,outcome,[7],inactive
same,outcome,[8],inactive
same,outcome,[9],inactive
OCCOCCN1CCN(C2=Nc3ccccc3Sc3ccccc32)CC1,outcome,[1],inactive
same,outcome,[3],inactive
same,outcome,[4],inactive
same,outcome,[5],inactive
same,outcome,[6],inactive
same,outcome,[7],inactive
same,outcome,[8],inactive
CC(C)=CCCC(C)CC(=O)O (stereo not drawn),outcome,[1],inactive
same,outcome,[2],inactive
same,outcome,[3],inactive
same,outcome,[4],inactive
same,outcome,[5],inactive
same,outcome,[6],inactive
same,outcome,[7],inactive
same,outcome,[8],inactive
same,outcome,[9],inactive
Nc1ccc(NCCO)c([N+](=O)[O-])c1,outcome,[1],inactive
same,outcome,[2],inactive
same,outcome,[3],inactive
same,outcome,[4],inactive
same,outcome,[6],inactive
same,outcome,[7],inactive
same,outcome,[8],inactive
same,outcome,[9],inactive
CC1(C)CCC[C@]2(C)[C@H]3CCO[C@]3(C)CC[C@@H]12,outcome,[1],inactive
same,AC50,[3],100 µM (active)
same,outcome,[4],inactive
same,outcome,[5],inactive
same,AC50,[6],145 µM (active)
same,outcome,[9],inactive
Cc1cc(S(=O)(=O)O)ccc1N=Nc1c(O)ccc2ccccc12,outcome,[1],inactive
same,AC50,[3],4.16 µM (active)
same,outcome,[4],inactive
same,outcome,[5],inactive
same,outcome,[6],inactive
same,outcome,[7],inactive
same,outcome,[8],inactive
same,outcome,[9],inactive
CCCC1O[C@@H]2C[C@H]3[C@@H]4CCC5=CC(=O)C=C[C@]5(C)[C@H]4[C@@H](O)C[C@]3(C)[C@]2(C(=O)CO)O1 (stereo partly drawn),outcome,[1],inactive
same,outcome,[3],inactive
same,outcome,[4],inactive
same,outcome,[5],inactive
same,outcome,[6],inactive
same,outcome,[7],inactive
same,outcome,[8],inactive
same,AC50,[9],100 µM (active)
CCN(CCC#N)c1ccc(N=Nc2ccc([N+](=O)[O-])cc2)cc1,outcome,[10],inactive
same,outcome,[2],inactive
same,outcome,[3],inactive
same,outcome,[4],inactive
same,outcome,[5],inactive
same,outcome,[6],inactive
same,outcome,[7],inactive
same,outcome,[8],inactive
CC(C)(CO)[C@@H](O)C(=O)NCCC(=O)O,outcome,[1],inactive
same,outcome,[2],inactive
same,outcome,[4],inactive
same,outcome,[5],inactive
same,outcome,[6],inactive
same,outcome,[7],inactive
same,outcome,[8],inactive
same,outcome,[9],inactive
C=CCOC(=O)CCCCCC,outcome,[1],inactive
same,outcome,[2],inactive
same,outcome,[3],inactive
same,outcome,[4],inactive
same,outcome,[5],inactive
same,outcome,[6],inactive
same,outcome,[7],inactive
same,outcome,[8],inactive
same,outcome,[9],inactive
CC(C)(C)c1ccc(C(=O)O)cc1,outcome,[1],inactive
same,outcome,[3],inactive
same,outcome,[4],inactive
same,outcome,[5],inactive
same,outcome,[6],inactive
same,outcome,[7],inactive
same,outcome,[8],inactive
same,outcome,[9],inactive
CCOC(=O)C(C#N)=C(c1ccccc1)c1ccccc1,AC50,[1],35.1 µM (active)
same,AC50,[2],154 µM (active)
same,AC50,[3],17.4 µM (active)
same,outcome,[4],inactive
same,outcome,[5],inactive
same,AC50,[6],33.3 µM (active)
same,outcome,[7],inactive
same,AC50,[8],23.5 µM (active)
same,AC50,[9],26 µM (active)
CC(CN=Cc1ccccc1O)N=Cc1ccccc1O (stereo not drawn),outcome,[1],inactive
same,outcome,[2],inactive
same,outcome,[3],inactive
same,outcome,[4],inactive
same,outcome,[5],inactive
same,outcome,[6],inactive
same,outcome,[7],inactive
same,outcome,[8],inactive
same,outcome,[9],inactive
ON=C1CCCCC1,outcome,[1],inactive
same,outcome,[2],inactive
same,outcome,[3],inactive
same,outcome,[4],inactive
same,outcome,[6],inactive
same,outcome,[8],inactive
same,outcome,[9],inactive
Nc1c(S(=O)(=O)O)cc(Br)c2c1C(=O)c1ccccc1C2=O,outcome,[1],inactive
same,AC50,[3],100 µM (active)
same,outcome,[4],inactive
same,outcome,[6],inactive
same,outcome,[7],inactive
same,AC50,[8],100 µM (active)
same,outcome,[9],inactive
CSCCC=O,outcome,[1],inactive
same,outcome,[2],inactive
same,outcome,[3],inactive
same,outcome,[4],inactive
same,outcome,[5],inactive
same,outcome,[6],inactive
same,outcome,[8],inactive
same,outcome,[9],inactive
CCOC(=O)c1ccc(N)cc1,outcome,[1],inactive
same,outcome,[3],inactive
same,outcome,[4],inactive
same,outcome,[5],inactive
same,outcome,[6],inactive
same,outcome,[7],inactive
same,outcome,[8],inactive
same,outcome,[9],inactive
CC(=O)CC(=O)Nc1ccc(C)cc1C,outcome,[1],inactive
same,outcome,[2],inactive
same,outcome,[3],inactive
same,outcome,[4],inactive
same,outcome,[5],inactive
same,outcome,[6],inactive
same,outcome,[7],inactive
same,outcome,[9],inactive
Cc1c(C2(c3cc(Br)c(O)c(Br)c3C)OS(=O)(=O)c3ccccc32)cc(Br)c(O)c1Br,outcome,[1],inactive
same,outcome,[2],inactive
same,outcome,[3],inactive
same,outcome,[4],inactive
same,outcome,[5],inactive
same,outcome,[6],inactive
same,outcome,[7],inactive
same,outcome,[8],inactive
same,outcome,[9],inactive
Cc1c(OCC(F)(F)F)ccnc1CS(=O)c1nc2ccccc2[nH]1 (stereo not drawn),AC50,[1],43.5 µM (active)
same,outcome,[2],inactive
same,AC50,[3],19.8 µM (active)
same,outcome,[4],inactive
same,outcome,[5],inactive
same,outcome,[6],inactive
same,outcome,[7],inactive
same,AC50,[8],37.3 µM (active)
same,AC50,[9],57.7 µM (active)
CCCCC1CCC(O)CC1 (stereo not drawn),outcome,[10],inactive
same,outcome,[2],inactive
same,outcome,[3],inactive
same,outcome,[4],inactive
same,outcome,[5],inactive
same,outcome,[6],inactive
same,outcome,[7],inactive
same,outcome,[9],inactive
COC(=O)c1cccnc1,outcome,[10],inactive
same,outcome,[2],inactive
same,outcome,[3],inactive
same,outcome,[4],inactive
same,outcome,[5],inactive
same,outcome,[6],inactive
same,outcome,[7],inactive
same,outcome,[8],inactive
same,outcome,[9],inactive
N#Cc1ccc(CC(=O)c2cccc(C(F)(F)F)c2)cc1,AC50,[10],5.18 µM (active)
same,outcome,[2],inactive
same,outcome,[3],inactive
same,outcome,[4],inactive
same,outcome,[5],inactive
same,outcome,[6],inactive
same,outcome,[7],inactive
same,outcome,[8],inactive
same,outcome,[9],inactive
CCCCCCC(=O)c1ccccc1,AC50,[10],43.2 µM (active)
same,outcome,[2],inactive
same,outcome,[3],inactive
same,outcome,[4],inactive
same,outcome,[5],inactive
same,outcome,[6],inactive
same,outcome,[7],inactive
same,outcome,[8],inactive
same,outcome,[9],inactive
N#Cc1cscn1,AC50,[10],71.7 µM (active)
same,outcome,[3],inactive
same,outcome,[4],inactive
same,outcome,[5],inactive
same,outcome,[6],inactive
same,outcome,[7],inactive
same,outcome,[8],inactive
same,outcome,[9],inactive
